Holding throughout (experiment): DAPPL (digital affinity profiling via proximity ligation, sequencing); 10 mM Tris-HCl pH 7.5, 50 mM NaCl, 1 mM DTT, 4% glycerol, room temperature, 30 min; GST-TFs on glutathione beads, 16-mer random dsDNA library, 0.1% formaldehyde crosslink after washing; high values mean tight binding
The target of one test is T1, FLI1 (Homo sapiens, UniProt Q01543 1-452).
T1 sequence: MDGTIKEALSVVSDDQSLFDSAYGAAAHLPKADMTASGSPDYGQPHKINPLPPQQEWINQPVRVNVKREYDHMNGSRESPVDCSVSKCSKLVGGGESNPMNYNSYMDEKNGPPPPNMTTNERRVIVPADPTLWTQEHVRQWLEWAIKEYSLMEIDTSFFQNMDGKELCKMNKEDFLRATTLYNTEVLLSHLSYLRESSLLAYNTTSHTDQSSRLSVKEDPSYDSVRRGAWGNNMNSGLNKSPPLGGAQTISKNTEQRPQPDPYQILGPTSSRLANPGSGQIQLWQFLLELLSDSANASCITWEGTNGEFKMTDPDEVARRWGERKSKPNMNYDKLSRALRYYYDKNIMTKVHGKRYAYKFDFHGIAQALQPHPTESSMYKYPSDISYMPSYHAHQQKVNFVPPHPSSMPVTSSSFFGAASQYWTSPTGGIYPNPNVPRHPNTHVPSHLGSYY
As to conditions: protein: recombinant; tags: N-terminal GST; dsDNA, one strand shown. The method in brief:
(§1)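 Human transcription factors were made in yeast as GST fusions, captured on glutathione beads and barcoded with DNA. With a tag-only sample included, the pool was incubated with 200 nmole of a random double-stranded 16-mer DNA library in Tris/NaCl/DTT/glycerol buffer at room temperature for 30 min, then crosslinked with 0.1% formaldehyde after washing, ligated by proximity, amplified and sequenced. For binding signal, each hexamer's read frequency for a factor is divided by its frequency for the tag-only sample.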

Another test concerns the target T2, ELK1 (Homo sapiens, UniProt P19419 1-428).
T2 sequence: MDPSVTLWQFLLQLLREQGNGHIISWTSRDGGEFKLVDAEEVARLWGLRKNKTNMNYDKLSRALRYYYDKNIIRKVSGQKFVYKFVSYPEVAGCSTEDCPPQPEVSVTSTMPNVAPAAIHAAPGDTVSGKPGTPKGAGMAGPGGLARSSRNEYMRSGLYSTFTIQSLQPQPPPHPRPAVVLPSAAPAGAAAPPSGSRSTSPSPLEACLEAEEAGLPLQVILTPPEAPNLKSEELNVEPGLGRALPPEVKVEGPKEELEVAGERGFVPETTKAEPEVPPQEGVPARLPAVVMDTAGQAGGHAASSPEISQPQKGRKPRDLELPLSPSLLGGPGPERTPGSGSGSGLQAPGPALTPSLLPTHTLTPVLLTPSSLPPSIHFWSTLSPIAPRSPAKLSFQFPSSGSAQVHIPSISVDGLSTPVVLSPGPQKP
As to conditions: protein: recombinant; tags: N-terminal GST; dsDNA, one strand shown. The method in brief:
as §1

The target in another test is T3, GABPA (Homo sapiens, UniProt Q06546 1-454).
T3 sequence: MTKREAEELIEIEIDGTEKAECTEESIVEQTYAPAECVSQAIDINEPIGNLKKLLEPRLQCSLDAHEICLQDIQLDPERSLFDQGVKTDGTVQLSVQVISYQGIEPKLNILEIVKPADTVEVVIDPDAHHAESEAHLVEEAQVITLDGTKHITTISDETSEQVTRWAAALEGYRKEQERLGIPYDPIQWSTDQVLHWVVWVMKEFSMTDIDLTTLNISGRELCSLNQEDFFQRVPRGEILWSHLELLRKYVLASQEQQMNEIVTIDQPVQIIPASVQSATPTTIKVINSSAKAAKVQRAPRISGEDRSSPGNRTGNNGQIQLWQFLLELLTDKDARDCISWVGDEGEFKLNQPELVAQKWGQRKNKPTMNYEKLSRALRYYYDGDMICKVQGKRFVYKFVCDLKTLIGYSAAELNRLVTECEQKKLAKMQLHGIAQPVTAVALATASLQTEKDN
As to conditions: protein: recombinant; tags: N-terminal GST; dsDNA, one strand shown. The method in brief:
as §1

The target in another test is T4, ERG (Homo sapiens, UniProt P11308 1-479).
T4 sequence: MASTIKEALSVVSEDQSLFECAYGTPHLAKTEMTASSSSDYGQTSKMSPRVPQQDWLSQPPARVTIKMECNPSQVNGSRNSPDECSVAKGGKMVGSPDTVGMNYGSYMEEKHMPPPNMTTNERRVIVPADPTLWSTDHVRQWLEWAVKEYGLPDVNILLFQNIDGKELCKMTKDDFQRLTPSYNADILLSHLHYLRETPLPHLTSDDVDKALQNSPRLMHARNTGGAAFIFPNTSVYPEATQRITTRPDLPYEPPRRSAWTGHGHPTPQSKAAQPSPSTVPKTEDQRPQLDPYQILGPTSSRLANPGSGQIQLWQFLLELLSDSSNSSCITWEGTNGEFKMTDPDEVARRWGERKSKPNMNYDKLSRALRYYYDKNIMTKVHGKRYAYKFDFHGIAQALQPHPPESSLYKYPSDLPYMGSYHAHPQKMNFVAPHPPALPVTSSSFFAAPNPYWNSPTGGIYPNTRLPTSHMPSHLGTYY
As to conditions: protein: recombinant; tags: N-terminal GST; dsDNA, one strand shown. The gist of the method:
as §1

Another test has as its target ELF1 (Homo sapiens, UniProt P32519 1-619). As to conditions: protein: recombinant; tags: N-terminal GST; dsDNA, one strand shown. The method in brief:
as §1

In another test the target is T5, EHF (Homo sapiens, UniProt Q9NZC4 1-300).
T5 sequence: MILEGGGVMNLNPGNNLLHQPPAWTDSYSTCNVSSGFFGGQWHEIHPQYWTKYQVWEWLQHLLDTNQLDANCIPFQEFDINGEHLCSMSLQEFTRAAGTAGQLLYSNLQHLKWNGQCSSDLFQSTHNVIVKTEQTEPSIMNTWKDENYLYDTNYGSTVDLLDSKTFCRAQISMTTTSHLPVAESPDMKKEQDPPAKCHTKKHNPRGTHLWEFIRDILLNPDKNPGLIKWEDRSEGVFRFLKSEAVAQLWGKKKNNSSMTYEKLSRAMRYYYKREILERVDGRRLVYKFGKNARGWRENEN
As to conditions: protein: recombinant; tags: N-terminal GST; dsDNA, one strand shown. The method in brief:
as §1

The target in another test is SPI1 (Homo sapiens, UniProt P17947 1-270). As to conditions: protein: recombinant; tags: N-terminal GST; dsDNA, one strand shown. The gist of the method:
as §1

In a further test the target is SPIB (Homo sapiens, UniProt Q01892 1-262). As to conditions: protein: recombinant; tags: N-terminal GST; dsDNA, one strand shown. The gist of the method: as §1
Chain of SPIB (Q01892 whole entry): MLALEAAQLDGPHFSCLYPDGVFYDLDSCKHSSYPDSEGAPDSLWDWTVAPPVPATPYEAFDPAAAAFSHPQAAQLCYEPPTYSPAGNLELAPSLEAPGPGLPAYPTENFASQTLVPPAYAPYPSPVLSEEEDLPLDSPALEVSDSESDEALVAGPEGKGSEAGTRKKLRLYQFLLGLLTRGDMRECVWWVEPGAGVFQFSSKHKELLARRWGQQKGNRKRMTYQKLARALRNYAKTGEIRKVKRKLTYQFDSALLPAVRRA
For the next test, the target named is T6, ELK3 (Homo sapiens, UniProt P41970 1-407).
T6 sequence: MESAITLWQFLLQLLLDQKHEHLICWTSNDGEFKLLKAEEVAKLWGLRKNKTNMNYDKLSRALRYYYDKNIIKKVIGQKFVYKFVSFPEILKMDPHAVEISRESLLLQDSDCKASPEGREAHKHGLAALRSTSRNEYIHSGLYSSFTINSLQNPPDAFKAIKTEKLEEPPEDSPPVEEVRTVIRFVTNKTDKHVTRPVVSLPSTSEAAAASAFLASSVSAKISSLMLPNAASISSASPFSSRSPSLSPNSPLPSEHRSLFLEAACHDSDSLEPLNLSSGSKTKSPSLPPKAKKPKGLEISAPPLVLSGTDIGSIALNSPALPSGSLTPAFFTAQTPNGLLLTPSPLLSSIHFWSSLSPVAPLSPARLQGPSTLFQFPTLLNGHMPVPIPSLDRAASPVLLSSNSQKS
As to conditions: protein: recombinant; tags: N-terminal GST; dsDNA, one strand shown. The gist of the method:
as §1

Another test addresses T7, FEV (Homo sapiens, UniProt Q99581 1-238).
T7 sequence: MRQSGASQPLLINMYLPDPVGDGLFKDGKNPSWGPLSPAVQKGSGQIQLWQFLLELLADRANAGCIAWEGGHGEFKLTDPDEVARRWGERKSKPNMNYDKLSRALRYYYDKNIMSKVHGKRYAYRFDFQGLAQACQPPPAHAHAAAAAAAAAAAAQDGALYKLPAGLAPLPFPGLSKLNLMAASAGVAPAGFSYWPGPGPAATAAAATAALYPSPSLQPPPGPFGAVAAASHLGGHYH
As to conditions: protein: recombinant; tags: N-terminal GST; dsDNA, one strand shown. The method in brief: as §1

For the next test, the target named is ETV5 (Homo sapiens, UniProt P41161 1-510). As to conditions: protein: recombinant; tags: N-terminal GST; dsDNA, one strand shown. The method in brief: as §1
Chain of ETV5 (P41161 whole entry): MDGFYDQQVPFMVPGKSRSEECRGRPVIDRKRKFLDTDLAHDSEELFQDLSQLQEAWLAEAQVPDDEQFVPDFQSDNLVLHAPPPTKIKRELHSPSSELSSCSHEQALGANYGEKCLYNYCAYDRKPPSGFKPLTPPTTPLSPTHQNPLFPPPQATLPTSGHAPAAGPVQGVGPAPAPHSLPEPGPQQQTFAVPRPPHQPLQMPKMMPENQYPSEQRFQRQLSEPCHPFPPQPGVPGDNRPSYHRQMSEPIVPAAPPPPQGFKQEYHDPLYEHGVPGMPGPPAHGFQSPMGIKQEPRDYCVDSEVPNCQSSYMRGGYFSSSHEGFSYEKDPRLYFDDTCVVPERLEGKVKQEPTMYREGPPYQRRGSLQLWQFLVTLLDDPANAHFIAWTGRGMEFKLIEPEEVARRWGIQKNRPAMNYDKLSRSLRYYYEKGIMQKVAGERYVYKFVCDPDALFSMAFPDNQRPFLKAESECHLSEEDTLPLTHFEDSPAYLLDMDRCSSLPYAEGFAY
For the next test, the target named is HSF1 (Homo sapiens, UniProt Q00613 1-529). As to conditions: protein: recombinant; tags: N-terminal GST; chain copies: 3; dsDNA, one strand shown. The gist of the method: as §1
Chain of HSF1 (Q00613 whole entry): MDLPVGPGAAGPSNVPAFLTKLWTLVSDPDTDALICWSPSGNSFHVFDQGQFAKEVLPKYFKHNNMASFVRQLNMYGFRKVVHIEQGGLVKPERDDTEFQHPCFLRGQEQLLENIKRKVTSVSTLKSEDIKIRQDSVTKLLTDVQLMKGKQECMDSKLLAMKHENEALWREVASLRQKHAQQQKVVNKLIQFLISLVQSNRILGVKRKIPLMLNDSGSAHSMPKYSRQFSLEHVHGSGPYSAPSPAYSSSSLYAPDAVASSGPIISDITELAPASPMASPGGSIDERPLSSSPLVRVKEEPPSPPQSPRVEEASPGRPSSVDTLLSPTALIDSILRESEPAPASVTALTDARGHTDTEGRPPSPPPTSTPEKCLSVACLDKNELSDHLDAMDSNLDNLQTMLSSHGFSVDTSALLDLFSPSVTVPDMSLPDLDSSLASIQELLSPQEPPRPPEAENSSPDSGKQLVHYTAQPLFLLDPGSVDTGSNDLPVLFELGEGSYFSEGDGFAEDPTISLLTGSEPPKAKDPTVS
The next test addresses T8, SPIC (Homo sapiens, UniProt Q8N5J4 1-248).
T8 sequence: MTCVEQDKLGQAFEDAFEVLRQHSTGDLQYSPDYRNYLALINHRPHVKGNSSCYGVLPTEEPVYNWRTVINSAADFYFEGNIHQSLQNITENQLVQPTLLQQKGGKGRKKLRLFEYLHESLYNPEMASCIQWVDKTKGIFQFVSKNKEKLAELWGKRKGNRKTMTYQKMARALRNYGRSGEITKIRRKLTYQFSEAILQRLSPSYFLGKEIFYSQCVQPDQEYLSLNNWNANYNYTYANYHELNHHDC
As to conditions: protein: recombinant; tags: N-terminal GST; dsDNA, one strand shown. The gist of the method: as §1

A further test concerns the target ELF4 (Homo sapiens, UniProt Q99607 1-663). As to conditions: protein: recombinant; tags: N-terminal GST; dsDNA, one strand shown. The gist of the method:
as §1

Another test concerns the target T9, ELK4 (Homo sapiens, UniProt P28324-2 1-405).
T9 sequence: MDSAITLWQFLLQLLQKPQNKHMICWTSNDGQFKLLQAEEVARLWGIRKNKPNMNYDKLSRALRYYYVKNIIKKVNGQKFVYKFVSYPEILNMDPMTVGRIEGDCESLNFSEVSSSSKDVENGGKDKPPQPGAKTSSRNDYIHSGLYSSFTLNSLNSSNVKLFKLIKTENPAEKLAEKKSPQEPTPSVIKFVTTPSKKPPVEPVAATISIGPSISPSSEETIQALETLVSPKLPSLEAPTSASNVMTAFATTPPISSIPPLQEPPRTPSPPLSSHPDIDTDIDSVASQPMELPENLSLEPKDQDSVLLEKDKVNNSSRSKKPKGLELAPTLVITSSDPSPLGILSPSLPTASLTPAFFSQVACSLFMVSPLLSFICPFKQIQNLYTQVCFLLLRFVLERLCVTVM
As to conditions: protein: recombinant; tags: N-terminal GST; dsDNA, one strand shown. The method in brief:
as §1

For another test, the target named is T10, ETV2 (Homo sapiens, UniProt O00321 1-342).
T10 sequence: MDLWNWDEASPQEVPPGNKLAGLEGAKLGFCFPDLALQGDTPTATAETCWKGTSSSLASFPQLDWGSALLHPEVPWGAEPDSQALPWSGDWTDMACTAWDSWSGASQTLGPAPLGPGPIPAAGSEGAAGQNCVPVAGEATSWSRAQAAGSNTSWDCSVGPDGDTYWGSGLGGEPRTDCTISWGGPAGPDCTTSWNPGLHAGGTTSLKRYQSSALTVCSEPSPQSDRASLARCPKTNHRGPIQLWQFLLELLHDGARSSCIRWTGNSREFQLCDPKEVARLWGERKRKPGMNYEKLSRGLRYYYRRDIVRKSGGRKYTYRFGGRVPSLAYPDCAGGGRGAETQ
As to conditions: protein: recombinant; tags: N-terminal GST; dsDNA, one strand shown. The method in brief: as §1

Another test addresses T11, ELF3 (Homo sapiens, UniProt P78545 1-371).
T11 sequence: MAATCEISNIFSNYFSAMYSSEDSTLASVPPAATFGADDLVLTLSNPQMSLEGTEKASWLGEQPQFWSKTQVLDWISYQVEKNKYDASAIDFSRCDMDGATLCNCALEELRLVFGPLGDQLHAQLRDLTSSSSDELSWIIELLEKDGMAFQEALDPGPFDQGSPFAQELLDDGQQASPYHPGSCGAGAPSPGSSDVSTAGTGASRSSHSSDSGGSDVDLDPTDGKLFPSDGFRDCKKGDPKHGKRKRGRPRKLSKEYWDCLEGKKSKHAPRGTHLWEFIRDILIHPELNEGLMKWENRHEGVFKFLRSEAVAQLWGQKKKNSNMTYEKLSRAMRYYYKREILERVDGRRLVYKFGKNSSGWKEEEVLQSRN
As to conditions: protein: recombinant; tags: N-terminal GST; dsDNA, one strand shown. The method in brief:
as §1

For a further test, the target named is CRX (Homo sapiens, UniProt O43186 1-299). As to conditions: protein: recombinant; tags: N-terminal GST; dsDNA, one strand shown. The method in brief: as §1
Chain of CRX (O43186 whole entry): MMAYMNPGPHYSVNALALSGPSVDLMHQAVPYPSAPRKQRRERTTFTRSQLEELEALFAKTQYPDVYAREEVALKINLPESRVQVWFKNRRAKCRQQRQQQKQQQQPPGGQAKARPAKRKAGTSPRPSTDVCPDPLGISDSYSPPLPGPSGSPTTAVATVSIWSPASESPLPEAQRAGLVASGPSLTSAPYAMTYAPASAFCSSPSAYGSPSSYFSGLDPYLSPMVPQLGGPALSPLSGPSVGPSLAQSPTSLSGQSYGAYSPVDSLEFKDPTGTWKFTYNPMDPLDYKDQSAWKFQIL
The target in the next test is ETV1 (Homo sapiens, UniProt P50549 1-477). As to conditions: protein: recombinant; tags: N-terminal GST; dsDNA, one strand shown. The method in brief: as §1
Chain of ETV1 (P50549 whole entry): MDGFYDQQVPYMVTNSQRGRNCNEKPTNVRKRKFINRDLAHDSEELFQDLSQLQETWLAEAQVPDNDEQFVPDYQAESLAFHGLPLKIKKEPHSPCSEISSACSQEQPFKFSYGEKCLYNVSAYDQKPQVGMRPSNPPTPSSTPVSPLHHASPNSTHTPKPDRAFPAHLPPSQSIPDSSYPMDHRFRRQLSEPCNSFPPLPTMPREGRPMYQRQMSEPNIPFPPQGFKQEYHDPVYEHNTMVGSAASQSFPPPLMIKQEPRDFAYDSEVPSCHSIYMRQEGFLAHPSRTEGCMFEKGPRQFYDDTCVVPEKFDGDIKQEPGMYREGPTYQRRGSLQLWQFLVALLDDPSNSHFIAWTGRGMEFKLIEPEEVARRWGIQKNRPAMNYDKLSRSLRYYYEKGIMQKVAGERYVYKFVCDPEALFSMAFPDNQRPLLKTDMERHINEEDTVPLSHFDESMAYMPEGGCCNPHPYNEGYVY

Chain of ELF1 (P32519 whole entry): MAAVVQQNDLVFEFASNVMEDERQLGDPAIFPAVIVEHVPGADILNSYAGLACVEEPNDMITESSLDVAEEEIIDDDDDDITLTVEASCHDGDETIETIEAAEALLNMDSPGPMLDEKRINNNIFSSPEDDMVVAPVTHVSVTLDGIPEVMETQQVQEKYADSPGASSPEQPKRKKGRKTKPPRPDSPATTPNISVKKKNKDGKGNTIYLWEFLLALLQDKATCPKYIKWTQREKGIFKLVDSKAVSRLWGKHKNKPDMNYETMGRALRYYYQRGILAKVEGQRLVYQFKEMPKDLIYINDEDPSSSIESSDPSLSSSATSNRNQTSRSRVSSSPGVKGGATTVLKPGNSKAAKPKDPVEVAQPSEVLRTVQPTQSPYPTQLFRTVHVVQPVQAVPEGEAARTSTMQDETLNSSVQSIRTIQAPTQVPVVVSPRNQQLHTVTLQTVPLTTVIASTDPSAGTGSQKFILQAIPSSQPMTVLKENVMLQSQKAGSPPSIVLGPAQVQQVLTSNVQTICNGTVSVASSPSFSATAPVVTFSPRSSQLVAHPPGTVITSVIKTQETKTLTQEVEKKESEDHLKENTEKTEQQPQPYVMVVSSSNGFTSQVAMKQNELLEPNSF
Chain of ELF4 (Q99607 whole entry): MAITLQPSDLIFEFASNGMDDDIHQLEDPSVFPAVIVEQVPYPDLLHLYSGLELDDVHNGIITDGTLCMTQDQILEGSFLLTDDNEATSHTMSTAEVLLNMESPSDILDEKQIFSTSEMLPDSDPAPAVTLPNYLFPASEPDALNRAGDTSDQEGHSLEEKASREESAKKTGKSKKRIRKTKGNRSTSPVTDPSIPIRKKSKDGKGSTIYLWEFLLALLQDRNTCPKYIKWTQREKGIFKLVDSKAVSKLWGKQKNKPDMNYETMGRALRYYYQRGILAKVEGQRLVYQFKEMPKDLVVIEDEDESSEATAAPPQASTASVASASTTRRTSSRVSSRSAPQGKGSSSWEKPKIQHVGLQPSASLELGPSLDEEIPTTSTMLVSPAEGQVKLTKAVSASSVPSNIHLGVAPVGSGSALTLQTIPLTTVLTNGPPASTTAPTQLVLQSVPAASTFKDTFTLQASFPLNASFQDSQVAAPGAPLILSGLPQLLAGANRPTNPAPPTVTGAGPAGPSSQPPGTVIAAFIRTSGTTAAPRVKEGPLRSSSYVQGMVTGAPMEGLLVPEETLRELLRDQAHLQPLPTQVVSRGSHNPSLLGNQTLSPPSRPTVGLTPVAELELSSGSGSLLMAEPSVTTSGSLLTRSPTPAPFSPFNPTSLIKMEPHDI

Take CTCCCT: the binding signal was 1.61 fold enrichment (6-mer frequency, TF over GST control) in the test with FLI1; 1.43 fold enrichment (6-mer frequency, TF over GST control) with ELK1; 1.54 fold enrichment (6-mer frequency, TF over GST control) in the test with GABPA; 1.62 fold enrichment (6-mer frequency, TF over GST control) with ERG; 1.68 fold enrichment (6-mer frequency, TF over GST control) with ELF1; 1.52 fold enrichment (6-mer frequency, TF over GST control) in the test with EHF. In addition, the binding signal with SPI1 is 1.49 fold enrichment (6-mer frequency, TF over GST control); in the test with SPIB, 1.66 fold enrichment (6-mer frequency, TF over GST control); with ELK3, 1.5 fold enrichment (6-mer frequency, TF over GST control); in the test with FEV it was 1.44 fold enrichment (6-mer frequency, TF over GST control); with ETV5 it was 1.73 fold enrichment (6-mer frequency, TF over GST control); with HSF1, 1.32 fold enrichment (6-mer frequency, TF over GST control). In addition, the binding signal was 1.38 fold enrichment (6-mer frequency, TF over GST control) in the test with SPIC; 1.59 fold enrichment (6-mer frequency, TF over GST control) with ELF4; 1.41 fold enrichment (6-mer frequency, TF over GST control) in the test with ELK4; 1.51 fold enrichment (6-mer frequency, TF over GST control) with ETV2; 1.48 fold enrichment (6-mer frequency, TF over GST control) with ELF3; 1.36 fold enrichment (6-mer frequency, TF over GST control) with CRX. The binding signal with ETV1 is 1.44 fold enrichment (6-mer frequency, TF over GST control).
